From the supplement of paper PMC9262897, “Low-cost anti-mycobacterial drug discovery using engineered E. coli” (Nature Communications, 2022)
Counter-ions that a name gives are not always drawn. ± gives the standard deviation of the averaged measurements.

Assays:
Assay in all cases: growth (OD600 after 10 h); higher = more growth (less inhibition)
[1] = system: E. coli TESEC Alr+ wild-type control; conditions: compound 0.1 mM; raw OD600 reference: median of DMSO wells 0.241, cell-free background 0.041
Procedure: (§1)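 TESEC Mtb Alr E. coli, or the Alr+ wild-type control, in 384-well plates with Prestwick library compounds at 0.1 mM and 1% DMSO, across arabinose induction levels of 1E3 to 1E7 nM. Growth is read as OD600 after 10 h at 37 °C in triplicate biological replicates.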

[2] = system: E. coli TESEC Mtb Alr; conditions: compound 0.1 mM
Procedure: as §1

[3] = system: E. coli TESEC Mtb Asd; conditions: compound 0.1 mM
Procedure: (§2)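 TESEC E. coli strains in which the native enzyme is deleted and replaced by arabinose-inducible Mtb Asd, DapB, CysH or TrpD, each grown in its selective medium. Strains were screened against the Prestwick library at 0.1 mM and 1% DMSO in 384-well format at low and high arabinose induction. Growth is read as OD600 after 10 h in triplicate.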

[4] = system: E. coli TESEC Mtb DapB; conditions: compound 0.1 mM
Procedure: as §2

[5] = system: E. coli TESEC Alr+ wild-type control; conditions: compound 0.1 mM; raw OD600 reference: median of DMSO wells 0.49, cell-free background 0.052
Procedure: (§3)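 TESEC Mtb Alr E. coli (ΔaraC ΔtolC ΔentC Δalr ΔdadX, arabinose-inducible Mtb Alr) or the Alr+ wild-type control strain, grown in defined M9-fructose medium without D-alanine in 96-well plates with Prestwick library compounds at 0.1 mM and 1% DMSO. Low Alr induction is 0.1 µM arabinose and high induction is 10 mM arabinose.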

[6] = system: E. coli TESEC Mtb Alr; conditions: compound 0.1 mM; remark: listed apart in the source
Procedure: as §3

[7] = arabinose 1000 nM, raw OD600 reference: median of DMSO wells 0.294, cell-free background 0.041
[8] = arabinose 10000 nM, raw OD600 reference: median of DMSO wells 0.264, cell-free background 0.041
[9] = arabinose 100000 nM, raw OD600 reference: median of DMSO wells 0.201, cell-free background 0.041
[10] = arabinose 1000000 nM, raw OD600 reference: median of DMSO wells 0.193, cell-free background 0.041
[11] = arabinose 10000000 nM, raw OD600 reference: median of DMSO wells 0.146, cell-free background 0.041
[12] = arabinose induction (level): High, raw OD600 reference: median of DMSO wells 0.331, cell-free background 0.041
[13] = arabinose induction (level): Low, raw OD600 reference: median of DMSO wells 0.417, cell-free background 0.041
[14] = arabinose induction (level): High, raw OD600 reference: median of DMSO wells […], cell-free background 0.041
[15] = arabinose induction (level): Low, raw OD600 reference: median of DMSO wells 0.227, cell-free background 0.041
[16] = arabinose 100 nM, raw OD600 reference: median of DMSO wells 0.413, cell-free background 0.052
[17] = arabinose 10000000 nM, raw OD600 reference: median of DMSO wells […], cell-free background 0.052

Row | Compound | growth [1] | growth [2, 7] | growth [2, 8] | growth [2, 9] | growth [2, 10] | growth [2, 11] | growth [3, 12] | growth [3, 13] | growth [4, 14] | growth [4, 15] | growth [5] | growth [6, 16] | growth [6, 17]
1 | COc1ncnc(NS(=O)(=O)c2ccc(N)cc2)c1OC [Sulfadoxine] | 0.2282 ± 0.0012 | 0.28 ± 0.0075 | 0.251 ± 0.0051 | 0.192 ± 0.021 | 0.174 ± 0.007 | 0.14 ± 0.0077 | 0.306 ± 0.058 | 0.382 ± 0.062 | 0.195 ± 0.0074 | 0.237 ± 0.0097 | 0.594 ± 0.022 | 0.4331 ± 0.0033 | 0.306 ± 0.007
2 | O=P(O)(O)C(O)(Cn1ccnc1)P(=O)(O)O [Zoledronic acid hydrate] | 0.241 ± 0.0059 | 0.279 ± 0.0055 | 0.278 ± 0.0062 | 0.192 ± 0.022 | 0.211 ± 0.0037 | 0.134 ± 0.0016 | 0.257 ± 0.083 | 0.357 ± 0.034 | 0.193 ± 0.0053 | 0.279 ± 0.069 |  | 0.421 ± 0.011 | 0.294 ± 0.021
3 | CS(=O)(=O)Nc1ccc([N+](=O)[O-])cc1Oc1ccccc1 [Nimesulide] | 0.1929 ± 0.00095 | 0.206 ± 0.0095 | 0.247 ± 0.0073 | 0.149 ± 0.0051 | 0.137 ± 0.0025 | 0.139 ± 0.0087 | 0.272 ± 0.088 | 0.329 ± 0.056 | 0.201 ± 0.0065 | 0.248 ± 0.091 | 0.3996 ± 0.002 | 0.359 ± 0.026 | 0.286 ± 0.01
4 | CC(C(=O)O)c1ccc(C(=O)c2cccs2)cc1 (stereo not drawn) [Suprofen] | 0.2321 ± 0.0022 | 0.263 ± 0.015 | 0.254 ± 0.008 | 0.205 ± 0.0094 | 0.214 ± 0.0056 | 0.138 ± 0.0024 | 0.368 ± 0.056 | 0.365 ± 0.054 | 0.213 ± 0.0048 | 0.196 ± 0.029 | 0.605 ± 0.029 | 0.382 ± 0.01 | 0.3826 ± 0.0029
5 | Nc1ccn([C@@H]2O[C@H](CO)[C@@H](O)[C@@H]2O)c(=O)n1 [Cytarabine] | 0.24 ± 0.0059 | 0.307 ± 0.0036 | 0.247 ± 0.0079 | 0.214 ± 0.025 | 0.1685 ± 0.00085 | 0.171 ± 0.002 | 0.309 ± 0.032 | 0.305 ± 0.02 | 0.224 ± 0.024 | 0.229 ± 0.026 | 0.552 ± 0.051 | 0.406 ± 0.0096 | 0.31 ± 0.0066
6 | CCCCNc1ccc(C(=O)OCCOCCOCCOCCOCCOCCOCCOCCOCCOC)cc1 [Benzonatate] | 0.241 ± 0.0078 | 0.279 ± 0.0063 | 0.252 ± 0.011 | 0.217 ± 0.0091 | 0.148 ± 0.006 | 0.157 ± 0.0052 | 0.245 ± 0.012 | 0.405 ± 0.0093 | 0.17 ± 0.017 | 0.206 ± 0.036 |  | 0.407 ± 0.012 | 0.264 ± 0.12
7 | CN(C)CC/C=C1/c2ccccc2Sc2ccc(Cl)cc21 [Chlorprothixene hydrochloride] | 0.0398 ± 0.0002 | 0.0409 ± 0.001 | 0.03943 ± 0.00032 | 0.04043 ± 0.00038 | 0.042 ± 0.0051 | 0.0425 ± 0.00068 | 0.0468 ± 0.00058 | 0.0472 ± 0.0011 | 0.0467 ± 0.00076 | 0.0463 ± 0.00046 |  | 0.41 ± 0.0049 | 0.0664 ± 0.0082
8 | CCN(CC)CC(=O)Nc1c(C)cccc1C [Lidocaine hydrochloride] | 0.238 ± 0.0076 | 0.256 ± 0.062 | 0.273 ± 0.017 | 0.194 ± 0.01 | 0.183 ± 0.0033 | 0.146 ± 0.0067 | 0.267 ± 0.048 | 0.403 ± 0.057 | 0.204 ± 0.0083 | 0.235 ± 0.048 | 0.586 ± 0.028 | 0.41 ± 0.0091 | 0.345 ± 0.019
9 | CC(C)NCC(O)c1ccc(O)c(O)c1 (single isomer, unassigned; (+)) [(+)-Isoproterenol (+)-bitartrate salt] | 0.211 ± 0.0042 | 0.274 ± 0.02 | 0.2493 ± 0.0013 | 0.18 ± 0.015 | 0.149 ± 0.0077 | 0.137 ± 0.0022 | 0.328 ± 0.028 | 0.468 ± 0.034 | 0.2017 ± 0.0019 | 0.199 ± 0.0075 | 0.497 ± 0.044 | 0.412 ± 0.013 | 0.326 ± 0.021
10 | COc1ccc(CC(C)NCC(O)c2ccc(O)c(NC=O)c2)cc1 (stereo not drawn) [Formoterol fumarate] | 0.235 ± 0.0095 | 0.298 ± 0.0087 | 0.293 ± 0.011 | 0.219 ± 0.024 | 0.18 ± 0.011 | 0.16 ± 0.0057 | 0.251 ± 0.018 | 0.395 ± 0.057 | 0.212 ± 0.019 | 0.238 ± 0.025 | 0.501 ± 0.04 | 0.41363 ± 5.8e-05 | 0.306 ± 0.019
11 | NC[C@H]1CC[C@H](C(=O)O)CC1 [Tranexamic acid] | 0.254 ± 0.0017 | 0.293 ± 0.0074 | 0.282 ± 0.0046 | 0.215 ± 0.031 | 0.186 ± 0.002 | 0.141 ± 0.0029 | 0.381 ± 0.056 | 0.446 ± 0.026 | 0.188 ± 0.011 | 0.214 ± 0.018 | 0.456 ± 0.04 | 0.411 ± 0.0076 | 0.349 ± 0.0049
12 | CCN1CC(CCN2CCOCC2)C(c2ccccc2)(c2ccccc2)C1=O (stereo not drawn) [Doxapram hydrochloride] | 0.234 ± 0.0045 | 0.284 ± 0.0045 | 0.248 ± 0.004 | 0.199 ± 0.018 | 0.205 ± 0.016 | 0.1315 ± 0.0013 | 0.309 ± 0.091 | 0.426 ± 0.072 | 0.205 ± 0.018 | 0.243 ± 0.017 |  | 0.394 ± 0.016 | 0.339 ± 0.014
13 | C[C@]12CC[C@H]3C(=CCc4cc(O)ccc43)[C@@H]1CCC2=O [Equilin] | 0.126 ± 0.0019 | 0.17 ± 0.0095 | 0.226 ± 0.0079 | 0.154 ± 0.0054 | 0.0878 ± 0.0015 | 0.125 ± 0.0018 | 0.159 ± 0.0023 | 0.258 ± 0.044 | 0.174 ± 0.0089 | 0.183 ± 0.017 | 0.424 ± 0.0094 | 0.388 ± 0.0096 | 0.163 ± 0.0075
14 | Cn1cnc2c1c(=O)[nH]c(=O)n2C [Theobromine] | 0.255 ± 0.0061 | 0.313 ± 0.018 | 0.289 ± 0.015 | 0.218 ± 0.02 | 0.189 ± 0.0034 | 0.155 ± 0.011 | 0.483 ± 0.0089 | 0.454 ± 0.03 | 0.206 ± 0.008 | 0.249 ± 0.036 | 0.461 ± 0.015 | 0.404 ± 0.014 | 0.365 ± 0.022
